About 79,000 compounds went through this panel and 15% of them were active in at least one assay; those are over-represented in the sample as a whole. Rule as the data show it: active = growth inhibition above about 70%; inactive = the rest.
Assays:
[1] = NCI Yeast Anticancer Drug Screen. Data for the rad50 strain (AID 155);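 also: 0% = growth of vehicle-only cultures of the same strain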; details: S. cerevisiae rad50 strain growth inhibition; at 50.0 µM; active compounds read high
Summary of the method: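 Inhibition values express reduced yeast growth in compound-treated cultures relative to vehicle-treated controls.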

[2] = NCI Yeast Anticancer Drug Screen. Data for the mec2-1 strain (AID 157); details: S. cerevisiae mec2-1 strain, at 50.0 µM, active compounds read high
Summary of the method: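 Each compound was tested on mec2-1 yeast, a strain altered in DNA damage repair or cell cycle control. Growth inhibition is reported relative to vehicle.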

[3] = NCI Yeast Anticancer Drug Screen. Data for the sgs1 mgt1 strain (AID 161);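 also: 0% = growth of cultures given vehicle only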; details: S. cerevisiae sgs1 mgt1 strain, at 50.0 µM, active compounds read high
Summary of the method: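 Inhibition of yeast growth, normalised to vehicle-treated controls, is reported for a strain bearing genetic alterations in DNA damage repair.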

[4] = NCI Yeast Anticancer Drug Screen. Data for the cln2 rad14 strain (AID 165);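 also: 0% = growth equal to vehicle treated cultures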; details: S. cerevisiae cln2 rad14 strain, at 50.0 µM, active compounds read high
Summary of the method: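 Test compounds were added to cln2 rad14 yeast cultures; inhibition of growth was then determined by comparison with vehicle treatment.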

[5] = NCI Yeast Anticancer Drug Screen. Data for the bub3 strain (AID 167); details: S. cerevisiae bub3 mutant strain, at 50.0 µM, active compounds read high
Summary of the method: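 Steps: expose the mutant yeast strain to compound; grow alongside vehicle-treated cultures; measure growth; express inhibition against the vehicle cultures.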

[6] = NCI Yeast Anticancer Drug Screen. Data for the mlh1 rad18 strain (AID 175); details: S. cerevisiae mlh1 rad18 strain growth inhibition; at 50.0 µM; active compounds read high
Summary of the method: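 Inhibition values reflect reduced growth of mutant yeast versus vehicle-treated controls following compound exposure; the mutations affect DNA damage repair.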

Measured: growth inhibition

Cc1ccc(NC(=O)NCc2ccncc2)cc1NC(=O)NCc1ccncc1
inactive: [1] 13% | [2] 15% | [3] 20.8% | [4] 20.2% | [5] 30.9% | [6] 24.8%

CCCNC(=S)NNC(N)=O
inactive: [1] 2.5% | [2] 7.35% | [3] -9.05% | [4] 6.15% | [5] -11.2% | [6] 12.2%

O=[N+]([O-])c1ccc(C(O)C(c2ccccc2)S(=O)(=O)N2CCCCC2)cc1 (configuration not stated)
inactive: [1] 40.6% | [2] -2.75% | [3] 17.1% | [4] -31.9% | [5] -0.5% | [6] 24.9%

COc1ccc(/C=C2\N=C(c3cc(OC)c(OC)c(OC)c3)OC2=O)cc1
inactive: [1] 20.2% | [2] 13.1% | [3] 18.6% | [4] 24.6% | [5] 22.1% | [6] 7.5%

CN(C)c1ccc(C(c2cc3c(cc2O)OCO3)N2CCN(C(c3ccc(N(C)C)cc3)c3cc4c(cc3O)OCO4)CC2)cc1 (configuration not stated)
inactive: [1] 39.8% | [2] 31.4% | [3] 28.9% | [4] 9.3% | [5] 13.8% | [6] 36.5%

CC(C)CCCC(C)[C@H]1CC[C@H]2[C@@H]3CC[C@H]4C[C@@H](CCC=C(c5cc(Cl)c(O)c(C(=O)OC(C)C)c5)c5cc(Cl)c(O)c(C(=O)OC(C)C)c5)CC[C@]4(C)[C@H]3CC[C@]12C (some centres not stated)
inactive: [1] 17.7% | [2] 9.05% | [3] 23.1% | [4] 18.7% | [5] 11.5% | [6] -32.5%

NC(=O)c1nnsc1NC=O
inactive: [1] 15.2% | [2] 7.95% | [3] -40.7% | [4] -0.2% | [5] -26.1% | [6] -29.8%

CC1CCC2(CC1)NN=c1s/c(=C\c3ccc(O)cc3)c(=O)n1N2 (configuration not stated)
inactive: [1] -9.3% | [2] -1.7% | [3] -21.9% | [4] 8.55% | [5] -21.2% | [6] -19.9%

CC(C)(C)OC(=O)N1CCCC1C(=O)Oc1ccc([N+](=O)[O-])cc1 (configuration not stated)
inactive: [1] 31.6% | [2] 19.4% | [3] 11.4% | [4] 3.55% | [5] 6.25% | [6] 58.5%

CC(=O)CC(=O)Nc1cccc(C)n1
inactive: [1] -0.4% | [2] -9.95% | [3] -14.3% | [4] 3.8% | [5] 6.25% | [6] 7.25%

Cc1c(Cl)cc(C(C)(C)C)c(O)c1Cc1c(C)c(Cl)cc(C(C)(C)C)c1O
inactive: [1] 19.4% | [2] -8.3% | [3] -46.6% | [4] 12.3% | [5] 0% | [6] 1.95%

COc1ccc(C(=O)c2cc3c(ccc4ccccc43)oc2=O)cc1
inactive: [1] -3.7% | [2] 0.6% | [3] 7.2% | [4] 2.85% | [5] 23.9% | [6] -7.45%

O=C(NC(c1ccccc1)C(Cl)(Cl)c1ccccc1)c1ccccc1 (configuration not stated)
inactive: [1] 21.8% | [2] -7.5% | [3] 6.4% | [4] -0.2% | [5] 22.9% | [6] 23.3%

CC(=O)OC1OC(c2ccoc2)C[C@@]12C1CCC3O[C@]3(C)[C@]1(C)C[C@H](OC(C)=O)[C@H]2C (some centres not stated)
inactive: [1] -0.5% | [2] -14.5% | [3] -41.5% | [4] -13.6% | [5] -32.1% | [6] -13.2%

CC/C(=N\N=C(/CC)c1ccc[nH]1)c1ccc[nH]1
inactive: [1] 36.8% | [2] -23.8% | [3] 10.2% | [4] 5.9% | [5] 23.3% | [6] 9.25%

CCOC(=O)N1N=C(c2ccccc2)OC2(N3CCOCC3)CCC(C(C)(C)C)CC12 (configuration not stated)
inactive: [1] 12.8% | [2] 5.1% | [3] 4.6% | [4] 5% | [5] -3% | [6] -2.4%

NS(=O)(=O)c1cc(Br)ccc1Br
inactive: [1] 8.2% | [2] 12.9% | [3] -0.35% | [4] 39.6% | [5] 17.6% | [6] -7.65%

CC(C)Oc1ccc(C(N)=S)c2ccccc12
inactive: [1] -0.55% | [2] 4.75% | [3] -0.85% | [4] -29.1% | [5] -1% | [6] 14.1%

CC(C)CC(C)C
inactive: [1] 17.9% | [2] -2.6% | [3] 20.7% | [4] 5.75% | [5] 13.4% | [6] 25.1%

C/C(C[n+]1ccccc1)=N\N=C(N)N
inactive: [1] -18.8% | [2] -9.05% | [3] -43.8% | [4] -20.5% | [5] -5.35% | [6] -9.2%

CN(N)c1cnn(-c2ccccc2)c(=O)c1Cl
inactive: [1] -37.2% | [2] -48% | [3] -22.1% | [4] 19.4% | [5] 21.4% | [6] -36.6%

CCOC(=O)NOC1CCCCO1 (configuration not stated)
inactive: [1] 1.05% | [2] -6.8% | [3] -3.2% | [4] -14.6% | [5] -10.9% | [6] 4.95%

Oc1cccc(N2CCN(c3cccc(O)c3)CC2)c1
inactive: [1] 2.45% | [2] -26.9% | [3] 3.7% | [4] 9.15% | [5] 5.85% | [6] -15%

O=c1[nH]c(=S)[nH]c2[nH]ccc12
inactive: [1] 6.75% | [2] -13.9% | [3] -19.6% | [4] -1.1% | [5] -0.6% | [6] -4.4%

O=C1OC(c2ccccc2)(c2ccccc2)CC1c1ccccc1 (configuration not stated)
inactive: [1] 9.05% | [2] 7.5% | [3] 12.8% | [4] -44% | [5] -4.25% | [6] 20.7%

O=[N+]([O-])c1cccc(/C=N\O)c1
inactive: [1] -17.8% | [2] -8.45% | [3] -9.9% | [4] -7.45% | [5] -1.2% | [6] -8.4%

CC(=O)/C(=C/n1c(=S)sc2ccccc21)C(=O)Nc1ccc([N+](=O)[O-])cc1
inactive: [1] 6.4% | [2] 4.55% | [3] -2.45% | [4] -15.8% | [5] -19.8% | [6] -8.7%

C=CCC1C(=O)NN=C1C (configuration not stated)
inactive: [1] 5.05% | [2] -12.1% | [3] -10.7% | [4] -22.5% | [5] -5.5% | [6] 2.45%

C=C(C)C1Cc2c(cc(OC)c3c(=O)c4cccc(O)c4oc23)O1 (configuration not stated)
inactive: [1] 43.1% | [2] 15.4% | [3] -1.95% | [4] 25.4% | [5] -20.2% | [6] -21.4%

Cc1cc(C)n2ncnc2n1
inactive: [1] 16.9% | [2] -22.6% | [3] 7.9% | [4] 4.15% | [5] -5.15% | [6] 5.35%

CN(C)CCCNc1ccc([N+](=O)[O-])c2nc3ccccc3c(N)c12
inactive: [1] -2.1% | [2] -64.7% | [3] 6.45% | [4] -0.5% | [5] -11.4% | [6] 65.6%

Cc1cccc2c(/C=C/c3ccc(N(C)C)cc3)ccnc12
inactive: [1] -11.6% | [2] -8% | [3] -3.95% | [4] -22.2% | [5] 2.85% | [6] -11.4%

CCCN(CCC)C(=O)c1c(Cl)c2cccnc2n2c(C)cnc12
inactive: [1] 5.35% | [2] 19.7% | [3] 26.6% | [4] 18.7% | [5] 15.1% | [6] 31.3%

Cc1c(-c2ccccc2)noc1-n1nnc2ccccc2c1=O
inactive: [1] -7.45% | [2] 29.6% | [3] 11.4% | [4] -42.8% | [5] 48.4% | [6] 9.05%

Cc1cccc(CP(Cc2cccc(C)c2)CC2(Cp3c4ccccc4c4ccccc43)COC2)c1
inactive: [1] 18% | [2] -0.8% | [3] 33.4% | [4] 26.9% | [5] 31.6% | [6] 34.5%

O=COCc1ccc(Cl)cc1Cl
inactive: [1] 16.9% | [2] -2.75% | [3] -5.65% | [4] 5% | [5] -1.35% | [6] -11.7%

CC(C)CC(C)(O)C#CC(C)(O)CC(C)C (configuration not stated)
inactive: [1] -1.8% | [2] -25.4% | [3] -12.7% | [4] -31.4% | [5] 4.55% | [6] -22.2%

From PubChem BioAssay (NCI)
